Our source for the period change, inhibition and survival values is PubChem BioAssay.

The nature of assay [1]: circadian clock period modulators, cell-based, LOPAC library, luminescence reporter (AID 2774).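 Further: values are relative to mean of DMSO wells on each plate.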 As to conditions: circadian reporter cells, at 7 µM, actives lie on both sides.
Assay [2] in a line: LFS_MB_P medulloblastoma growth inhibition, cell-based, chromothripsis tumors, cisplatin or BGB combos (AID 1671449; in the data active means inhibition above about 80%;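 further: cells exposed for 96 hours; 0% = vehicle DMSO and 100% = killing by high DMSO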). To be noted: LFS_MB_P medulloblastoma cells.
Assay [3] in a line: HDN33 neuroblastoma growth inhibition, cell-based, chromothripsis tumors, cisplatin or BGB combos (AID 1671450; in the data active means inhibition above about 80%;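 further: cells exposed to compound for four days; 0% = vehicle DMSO and 100% = cell killing by high DMSO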). To be noted: HDN33 neuroblastoma cells, stronger effect = higher value.
Assay [4] can be described thus: ICB984 medulloblastoma cell growth inhibition, synergistic combos for chromothripsis tumors, cisplatin or BGB combos (AID 1671451).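 Further: cells exposed for 96 hours before readout; 0% = vehicle DMSO and 100% = killing by high DMSO.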 To be noted: ICB984 medulloblastoma cells, drug combinations, stronger effect = higher value.
The nature of assay [5]: LFS_MB_1R medulloblastoma cell growth inhibition, synergistic combos for chromothripsis tumors, cisplatin or BGB combos (AID 1671452; in the data active means inhibition above about 80%;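 further: cells exposed for 96 hours before readout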). To be noted: LFS_MB_1R medulloblastoma cells, stronger effect = higher value.
Assay [6] in a line: HTB85 osteosarcoma cell growth inhibition, synergistic combos for chromothripsis tumors, BGB or cisplatin IC20 combos (AID 1671453; in the data active means inhibition above about 80%;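 further: cells exposed for 96 hours before readout; 0% = vehicle DMSO and 100% = high DMSO killing control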). To be noted: HTB85 osteosarcoma cells, drug combinations, stronger effect = higher value.
Assay [7] in a line: CRL2098 osteosarcoma cell growth inhibition, synergistic combos for chromothripsis tumors, BGB or cisplatin IC20 combos (AID 1671454; in the data active means inhibition above about 80%;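 further: cells exposed for 96 h before readout; 0% = vehicle DMSO and 100% = killing by high DMSO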). As to conditions: CRL2098 osteosarcoma cells, drug combinations, stronger effect = higher value.
Assay [8] is described as follows: HD-MB03 medulloblastoma cell growth inhibition, synergistic combos for chromothripsis tumors, BGB or cisplatin IC20 combos (AID 1671455; in the data active means inhibition above about 83%;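 further: 0% = vehicle DMSO and 100% = high DMSO as cytotoxic control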). To be noted: HD-MB03 medulloblastoma cells, stronger effect = higher value.
Assay [9] in a line: UWB1.289 ovarian carcinoma cell growth inhibition, synergistic combos for chromothripsis tumors, BGB or cisplatin combos (AID 1671456; in the data active means inhibition above about 80%;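 further: cells exposed to compound for four days; 0% = vehicle DMSO and 100% = killing by high DMSO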). As to conditions: UWB1.289 ovarian carcinoma cells, stronger effect = higher value.
Assay [10] can be described thus: MDA-MB-436 breast carcinoma cell growth inhibition, synergistic combos for chromothripsis tumors, BGB or cisplatin combos (AID 1671458).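 Further: cells exposed for 96 hours; 0% = vehicle DMSO and 100% = killing by high DMSO.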 As to conditions: MDA-MB-436 breast carcinoma growth inhibition, drug combinations, stronger effect = higher value.
The nature of assay [11]: growth inhibition of BT084 medulloblastoma cells, cell-based, ICGC_MB145, cisplatin and BGB IC40 combos (AID 1671461; in the data active means inhibition above about 80%;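 further: cells exposed to drugs for 96 hours; 0% = vehicle DMSO and 100% = high DMSO full killing control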). To be noted: drug combinations, stronger effect = higher value.
Assay [12] can be described thus: growth inhibition of RCMB18 medulloblastoma cells, cell-based, cisplatin and BGB IC40 combos (AID 1671462; in the data active means inhibition above about 80%;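 further: cells exposed to compound for four days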). To be noted: stronger effect = higher value.
Assay [13] is described as follows: growth inhibition of CRL1545 osteosarcoma cells, cell-based, cisplatin and BGB IC20 combos (AID 1671464; in the data active means inhibition above about 80%;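 further: cells exposed to compound for 96 hours before readout; 0% = vehicle DMSO and 100% = high DMSO killing control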). As to conditions: stronger effect = higher value.
Assay [14] can be described thus: hESC survival regulators, cell-based (AID 493140).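 Further: cells exposed to compounds for four days before counting.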 As to conditions: human embryonic stem cell survival screen; stronger effect = higher value.
The mark [15] stands for this setting: measured here: combination with BGB IC40, at 0.05 µM.
Where [16] appears, read: measured here: with BGB IC20 combination, at 0.5 µM.
[17] abbreviates: measured here: with cisplatin IC20 combination, at 0.5 µM.
The mark [18] stands for this setting: measured here: combination with cisplatin, at 0.5 µM.

The source made the active and inactive calls. Unless noted, how the calls were made is not given here.

Take `O=c1[nH]c(=O)n([C@H]2C[C@H](O)[C@@H](CO)O2)cc1Br`: in assay [1], the period change was -0.205 h (inactive). Further, the inhibition in assay [2] (at 0.5 µM, stronger effect = higher value) was 27% (inactive); in assay [2] (measured here: combination with BGB IC20, at 0.005 µM), -4.77%; in [2] (measured here: combination with BGB IC40, at 0.005 µM), -39.7%; in assay [2] (setting [15]), -12.1%; in [2] (measured here: combination with cisplatin, at 0.5 µM, stronger effect = higher value), 74.8%; in [2] (measured here: combination with cisplatin, at 5 µM, stronger effect = higher value), -36%. Moreover, the inhibition is 11.2% in [3] (BGB combo, at 5 µM); 21.5% (inactive) in assay [3] (at 0.5 µM); 2.65% in [3] (cisplatin combo, at 5 µM); 31.8% in assay [3] (setting [16]); 4.43% in assay [3] (setting [17]); 17% in assay [3] (single agent, at 5 µM). Also, the inhibition was -12.2% in assay [4] (BGB IC20 combo, at 0.005 µM); -50% in assay [4] (BGB IC40 combo, at 0.005 µM); -16.9% in assay [4] (BGB IC40 combo, at 0.05 µM); -24.2% (inactive) in assay [4] (at 0.5 µM); -21.6% in assay [4] (cisplatin combo, at 0.05 µM); -35.3% in [4] (cisplatin combo, at 0.5 µM). Also, the inhibition in assay [4] (cisplatin combo, at 5 µM) is -5.29%; in [4] (measured here: 5 uM single agent, at 5 µM), -6.23%; in [5] (at 0.5 µM), -8.78% (inactive); in assay [5] (setting [15]) it was -9.5%; in assay [5] (setting [18]), -3.13%; in assay [5] (measured here: combination with cisplatin, at 5 µM) it was 18.2%. The inhibition is -5% (inactive) in [6] (at 0.5 µM); -14.3% in assay [6] (measured here: with BGB IC20, at 0.5 µM); -8.79% in assay [6] (measured here: with BGB IC20, at 5 µM); -8.95% in assay [6] (measured here: with cisplatin IC20, at 0.5 µM); 4.02% in assay [6] (measured here: with cisplatin IC20, at 5 µM); 9.21% in assay [6] (single agent, at 5 µM). Also, the inhibition is -34.2% (inactive) in assay [7] (at 0.5 µM); -5.25% in assay [7] (measured here: combination with BGB at IC20, at 0.5 µM); -22.4% in assay [7] (measured here: combination with cisplatin at IC20, at 0.5 µM); 14.2% (inactive) in assay [8] (at 0.5 µM); 14.5% in assay [8] (measured here: combo with BGB at IC20, at 0.5 µM); 32.3% in assay [8] (measured here: combo with cisplatin at IC20, at 0.5 µM). Moreover, the inhibition is 3.4% (inactive) in assay [9] (at 0.5 µM); -18.3% in [9] (measured here: inhibition with BGB combination, at 0.05 µM); -5.15% in assay [9] (measured here: inhibition with cisplatin combination, at 0.05 µM); -4.92% (inactive) in assay [10] (at 0.5 µM); -11.6% in assay [10] (measured here: BGB combination, at 0.5 µM); -22.5% in assay [10] (measured here: BGB combination, at 5 µM). The inhibition in assay [10] (measured here: cisplatin combination, at 0.5 µM) was -2.86%; in assay [10] (measured here: cisplatin combination, at 5 µM), -6.5%; in assay [11] (at 0.5 µM), -8.02% (inactive); in assay [11] (cisplatin combination, at 0.5 µM) it was 3.56%; in assay [11] (cisplatin combination, at 5 µM) it was -1.86%; in assay [11] (measured here: BGB IC40 combination 0.05 uM, at 0.05 µM) it was -20.2%. The inhibition is -7.12% in assay [11] (single agent, at 5 µM); -10.5% (inactive) in assay [12] (at 0.5 µM); 28.1% in [12] (cisplatin combo, at 5 µM); -19.3% in assay [12] (measured here: BGB IC40 combination, at 0.05 µM); 32.5% in assay [12] (setting [18]); -34.1% in assay [12] (single agent, at 5 µM). Besides, the inhibition in assay [13] (at 0.5 µM) was 8.96% (inactive); in assay [13] (setting [16]) it was 3.57%; in assay [13] (setting [17]), 11.6%; in [13] (single agent, at 0.05 µM), -0.752%; in assay [13] (single agent, at 5 µM), 41.5%.
Regarding `CCN[C@H]1CN(CCCOC)S(=O)(=O)c2sc(S(N)(=O)=O)cc21`, the survival in assay [14] was 9.25 (inactive).
`O=c1[nH]c2ccccc2n1CCCN1CCN(C(c2ccccc2)c2ccccc2)CC1`: in assay [1], the period change is 0.15 h (inactive).
For the compound `CC(=O)[C@H]1CC[C@H]2[C@@H]3C=CC4=CC(=O)CC[C@@]4(C)[C@@H]3CC[C@]12C`, the survival in assay [14] was 6.67 (inactive).
Regarding `O=C(O)COC(=O)Cc1ccccc1Nc1c(Cl)cccc1Cl`, the survival in assay [14] is 18.6 (inactive).
In the case of `CC(C)(CO)[C@@H](O)C(=O)NCCCO`, in [14], the survival is 26.3 (inactive).
Same read-out and setting: the same measure for `CC1(C)[C@@H](OC(=O)CCC(=O)O)CC[C@]2(C)[C@H]3C(=O)C=C4[C@@H]5C[C@@](C)(C(=O)O)CC[C@]5(C)CC[C@@]4(C)[C@]3(C)CC[C@@H]12`: 4.33 (inactive).
On to `C[C@H](NCCc1ccc(O)cc1)[C@H](O)c1ccc(O)cc1`, for which the survival in assay [14] is 5.58 (inactive).
`CC(C)(C)NC[C@H](O)COc1cccc2c1CCCC2=O`: the survival in assay [14] is 3.08 (inactive).
Turning to `Cc1ncc(C[n+]2csc(CCO)c2C)c(N)n1`, in assay [14], the survival is 12.6 (inactive).
For the compound `CC(=O)OCC(=O)[C@@]1(O)CC[C@H]2[C@@H]3CCC4=CC(=O)C=C[C@]4(C)[C@@]3(F)[C@@H](O)C[C@@]21C`, the survival in assay [14] is 8 (inactive).
For the compound `CC(=O)N(CC(O)CO)c1c(I)c(C(=O)NCC(O)CO)c(I)c(C(=O)NCC(O)CO)c1I` (stereo not drawn), the survival in assay [14] was 14.3 (inactive).
Turning to `OCCOCCN1CCN(C(c2ccccc2)c2ccc(Cl)cc2)CC1` (stereo not drawn), the survival in assay [14] was 12.3 (inactive).
Take `CC(=O)OCC(=O)[C@@]1(OC(C)=O)[C@@H](C)C[C@H]2[C@@H]3C[C@H](F)C4=CC(=O)C=C[C@]4(C)[C@@]3(F)[C@@H](O)C[C@@]21C`: in assay [14], the survival is 6.42 (inactive).

Usually inhibition stands for the relative decrease from the control value, in per cent.
